{
  "source": "PubChem BioAssay (NCI)",
  "note": "Several values for one entry are separate records, joined by “and”; a condition that tells them apart may be missing. Equal entries are not always repeated. The panel holds about 83,000 compounds, 20% with a hit somewhere; the sample as a whole holds those more often.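 Percent growth is the endpoint: 0 to 100 indicates growth inhibition (40 means 60% inhibition), 0 means no net growth, and negative values indicate cell death.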 A number with no mark means an inactive call. Activity calls are given as the source filed them. How the source made its calls: active means growth percent below 10; inactive means the rest.",
  "data": [
    {"system": "NCI-H23 lung", "assay": "NCI-60 one-dose screen, 48 h (100 = growth as untreated, 0 = no growth, -100 = all killed)", "conditions": "1 µM", "units": {"growth": "%"}, "values": [
      {"smiles": "CC/C(=C(\\c1ccc(O)cc1)c1ccc(OCCN(C)C(=O)COCCNC(=O)Cc2ccc3c(c2)CN([C@@H]2CCC(=O)NC2=O)C3=O)cc1)c1ccccc1", "growth": 102},
      {"smiles": "CC/C(=C(\\c1ccc(O)cc1)c1ccc(OCCN(C)C(=O)CCOCCNC(=O)c2ccc3c(c2)CN([C@@H]2CCC(=O)NC2=O)C3=O)cc1)c1ccccc1", "growth": 105},
      {"smiles": "CC/C(=C(/c1ccc(O)cc1)c1ccc(OCCN(C)C(=O)COCCOCCNC(=O)c2ccc3c(c2)CN([C@@H]2CCC(=O)NC2=O)C3=O)cc1)c1ccccc1", "growth": 99},
      {"smiles": "CC/C(=C(/c1ccc(O)cc1)c1ccc(OCCN(C)C(=O)CCOCCNC(=O)Cc2ccc3c(c2)CN([C@@H]2CCC(=O)NC2=O)C3=O)cc1)c1ccccc1", "growth": 98.2},
      {"smiles": "CC/C(=C(/c1ccc(O)cc1)c1ccc(OCCN(C)C(=O)COCCOCCNC(=O)Cc2ccc3c(c2)CN([C@@H]2CCC(=O)NC2=O)C3=O)cc1)c1ccccc1", "growth": 101},
      {"smiles": "CC/C(=C(\\c1ccc(O)cc1)c1ccc(OCCNC)cc1)c1ccccc1", "growth": 98.9}
    ]},
    {"system": "NCI-H23 lung", "assay": "NCI-60 one-dose screen, 48 h (100 = growth as untreated, 0 = no growth, -100 = all killed)", "conditions": "10 µM", "units": {"growth": "%"}, "values": [
      {"smiles": "CC/C(=C(\\c1ccc(O)cc1)c1ccc(OCCN(C)C(=O)COCCNC(=O)Cc2ccc3c(c2)CN([C@@H]2CCC(=O)NC2=O)C3=O)cc1)c1ccccc1", "growth": 86.6},
      {"smiles": "CC/C(=C(\\c1ccc(O)cc1)c1ccc(OCCN(C)C(=O)CCOCCNC(=O)c2ccc3c(c2)CN([C@@H]2CCC(=O)NC2=O)C3=O)cc1)c1ccccc1", "growth": 97.2},
      {"smiles": "CC/C(=C(/c1ccc(O)cc1)c1ccc(OCCN(C)C(=O)COCCOCCNC(=O)c2ccc3c(c2)CN([C@@H]2CCC(=O)NC2=O)C3=O)cc1)c1ccccc1", "growth": 97},
      {"smiles": "CC/C(=C(/c1ccc(O)cc1)c1ccc(OCCN(C)C(=O)CCOCCNC(=O)Cc2ccc3c(c2)CN([C@@H]2CCC(=O)NC2=O)C3=O)cc1)c1ccccc1", "growth": 92.8},
      {"smiles": "CC/C(=C(/c1ccc(O)cc1)c1ccc(OCCN(C)C(=O)COCCOCCNC(=O)Cc2ccc3c(c2)CN([C@@H]2CCC(=O)NC2=O)C3=O)cc1)c1ccccc1", "growth": 97.4},
      {"smiles": "CC/C(=C(\\c1ccc(O)cc1)c1ccc(OCCNC)cc1)c1ccccc1", "growth": 96.5}
    ]},
    {"system": "NCI-H23 lung", "assay": "NCI-60 one-dose screen, 48 h (100 = growth as untreated, 0 = no growth, -100 = all killed)", "conditions": "10 µM unless noted", "values": [
      {"smiles": "CC1(C)CC(=O)C2=C(C1)OC(N)=C(c1nc3ccccc3[nH]1)C2c1ccc(Cl)cc1", "note": "(stereo not drawn)", "growth": "46.5% and 106%"},
      {"smiles": "COc1cc(C=O)ccc1Oc1nc(Nc2ccc(F)cc2)nc(N(C)C)n1", "growth": "59.8% and 65.8%"},
      {"smiles": "CCC(=O)c1c2c(c3ccc4c5ccccc5ccc4n13)C(=O)c1ccccc1C2=O", "growth": "44.5%"},
      {"smiles": "CCCCNC(=S)Nc1ccc(OCc2nc3ccc(Cl)cc3[nH]2)cc1", "growth": "29.3%"},
      {"smiles": "Nc1ccc(-c2ccc3ncnc(N4CCc5cc(F)c(Cl)cc54)c3c2)cn1", "growth": "29.4%"},
      {"smiles": "N#CC1=C(c2cccs2)Nc2c(c(-c3ccccc3)nn2-c2ccccc2)C12C(=O)Nc1ccc(Cl)cc12", "note": "(stereo not drawn)", "growth": "23.8%"},
      {"smiles": "C=CCn1c(O)c(N=Nc2nc(-c3cc4ccccc4oc3=O)cs2)c2ccccc21", "growth": "35.4%"},
      {"smiles": "Fc1ccccc1CNc1nc(SCCN2CCOCC2)nc2c1cnn2CC(Cl)c1ccc(Br)cc1", "note": "(stereo not drawn)", "growth": "45.1%"},
      {"smiles": "O=C(CSc1nnc(-c2ccc(-c3nc4ccc(Cl)cc4[nH]3)cc2)o1)Nc1ccccc1", "growth": "-41.5% (active)"},
      {"smiles": "O=C(CSc1nnc(-c2ccc(-c3nc4ccc(Cl)cc4[nH]3)cc2)o1)Nc1ccc(Cl)cc1", "growth": "-11.9% (active)"},
      {"smiles": "Nc1nc(-c2ccccc2)c(N=Nc2ccc(Cl)cc2Cl)s1", "growth": "-43.8% (active)"},
      {"smiles": "COc1c(B(O)O)cccc1-c1nc2ccc3cn[nH]c3c2c2c1CCCC2", "growth": "72.8%"},
      {"smiles": "Nc1nn2c(-c3cc4cc(Br)ccc4oc3=O)ccnc2c1N=Nc1ccccc1", "growth": "1.73% (active)"},
      {"smiles": "O=C1/C(=C/c2cnc(-c3ccccc3)s2)SC(=S)N1Cc1ccc2c(c1)OCO2", "growth": "47.1%"},
      {"smiles": "O=C(c1ccc(O)cc1)C1[C@H](c2ccc(Cl)cc2)[C@@H](c2ccccc2)NC12C(=O)Nc1ccc(Br)cc12", "note": "(stereo partly drawn)", "growth": "-58.7% (active)"},
      {"smiles": "COC(=O)c1cc(C(=O)C(C)(C)C)n2c3ccccc3c3ccccc3c12", "growth": "92.4%"},
      {"smiles": "COc1ccc2[nH]c(O)c(N=Nc3nc(-c4ccccc4)cs3)c2c1", "growth": "23.9%"},
      {"smiles": "CC1CCc2c(sc3nc(SCC(=O)c4cccc([N+](=O)[O-])c4)n(-c4ccccc4)c(=O)c23)C1", "note": "(stereo not drawn)", "growth": "47.4%"},
      {"smiles": "C=CCSc1nnc(-c2ccc(-c3nc4ccc(Cl)cc4[nH]3)cc2)o1", "growth": "76.2%"},
      {"smiles": "O=C(Nc1nc2ccccc2s1)Nc1ccccc1Cl", "growth": "70.5%"},
      {"smiles": "CC[C@@]12CC(C(=O)OC)=C3Nc4cc5c(cc4[C@@]34CCN(C[C@H]3O[C@H]31)[C@@H]24)[C@@H]1[C@H](O5)[C@@H](O)[C@@]2(CC)CC(C(=O)OC)=C3Nc4cc(O)ccc4[C@@]34CCN1[C@@H]24", "growth": "-53.9% (active)"},
      {"smiles": "CCOc1ccccc1NC(=O)N/C(N)=N/c1nc2ccccc2s1", "growth": "12.6%"},
      {"smiles": "COc1sc(/C=N/NC(=O)c2[nH]c3ccc(Br)cc3c2-c2ccccc2)cc1Cl", "growth": "-41.9% (active)"},
      {"smiles": "COc1cc(CNC(=O)C[C@H](C)CCC=C(C)C)ccc1OCc1cn(-c2ccccc2Cl)nn1", "growth": "64.5%"},
      {"smiles": "COc1ccc(-c2cc(C(=O)OCc3ccc(Br)cc3)nn2-c2ccc(S(C)(=O)=O)cc2)cc1OC", "growth": "93.6%"},
      {"smiles": "N#CC1=C(c2ccco2)Nc2c(c(-c3ccccc3)nn2-c2ccccc2)C12C(=O)Nc1ccc(Br)cc12", "note": "(stereo not drawn)", "growth": "70.6%"},
      {"smiles": "N/C(=N\\c1nc2ccc([N+](=O)[O-])cc2s1)NC(=O)Nc1ccccc1Cl", "growth": "44.6%"},
      {"smiles": "S=C(Nc1ccccc1)Nc1ccc(OCc2nc3ccc(Cl)cc3[nH]2)cc1", "growth": "88%"},
      {"smiles": "COc1ccc(N=Nc2c(N)nn3c(N)c(C#N)c(-c4ccc(C)cc4)nc23)cc1", "growth": "62.9%"},
      {"smiles": "O=C(NC(=S)N1CCN(c2ncnc3c2cnn3-c2ccccc2)CC1)c1ccc(F)cc1", "growth": "77.5%"},
      {"smiles": "Cc1cccc(C)c1Nc1nnc(-c2c[nH]c3ccccc23)o1", "growth": "88.8%"}
    ]}
  ]
}
